IL-1B inflam inh – qHTS for Inhibitors of Inflammasome Signaling: IL-1-beta AlphaLISA Primary Screen; THP-1 LPS/ATP IL-1B secretion, AlphaLISA, 16 h; active compounds read low; activity change, % at 57.5 µM; actives 4.7% (n = 360,000); in the data active = activity change below about -50%; inconclusive = mostly about -30% to -49%
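THP-1 cells pretreated 1 hr with compounds (up to 57.5 uM final), then stimulated with LPS (250 ng/mL final) plus ATP (1.25 mM final); secreted IL-1B measured by AlphaLISA after 16 hr, decreased signal indicating inhibition.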
CtBP-E1A inh – qHTS Assay for Inhibitors of the CtBP/E1A Interaction | CtBP / adenovirus E1A interaction (AlphaScreen) | AlphaScreen GST-E1A/His-CtBP binding, 1536-well; active compounds read low | activity change, % (no concentration beside the values) | actives 0.49% (n = 340,000) | AID 651724, 2012; in the data active = activity change below about -65%; inconclusive = mostly about -30% to -63%
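In 5 uL wells, 23 nL compound meets equimolar GST-E1A and His-CtBP (5X stock 125 nM each) for 2 h, 37 °C. Beads (5X, 50 ug/mL) then 1 h, 37 °C, dark.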
DT40 TDP1 no CPT – qHTS for Inhibitors of human tyrosyl-DNA phosphodiesterase 1 (TDP1): qHTS in cells in absence of CPT. Potency, µM (doses to about 46.2 µM), hits mostly inhibitors. DT40 Tdp1-/- hTDP1 cells, no CPT, ATP luminescence, 48 h. actives 15% (n = 420,000). AID 686978, 2013; also: nearly all actives have a fitted effect of over 55% in size
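No-CPT arm: Tdp1-/-;hTDP1 DT40 cells (400/well) plus compounds, incubated ≥48 hr at 37 °C. Readout CellTiter-Glo luminescence.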
TDP1 inh – qHTS Assay for Inhibitors of Tyrosyl-DNA Phosphodiesterase (TDP1); actives 0.28% (n = 350,000); recombinant TDP1, AlphaScreen DNA substrate cleavage; Tyrosyl-DNA phosphodiesterase 1 (Homo sapiens), Q9NUW8; Potency, µM (top dose mostly 130 µM), most hits filed as inhibitors; also: nearly all actives have a fitted effect of over 40% in size
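Steps: enzyme plus compound, 15 min RT; add biotin/phosphotyrosine-FITC oligonucleotide (15 nM final), react 5 min; add donor/acceptor beads (10 ug/ml final), 10 min; read AlphaScreen. Tdp1 at 1 nM final.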
Six1-Eya2 inh – qHTS Assay for Inhibitors of the Six1/Eya2 Interaction; activity change, % (test concentration not listed); AlphaScreen GST-Six1/His-Eya2 binding, biochemical; active compounds read low; Homeobox protein SIX1 (Homo sapiens) + Protein phosphatase EYA2 (Homo sapiens), …; AID 651725, 2012; actives 0.56% (n = 360,000); in the data active = activity change below about -65%; inconclusive = mostly about -30% to -63%
Target sequence (O00167 whole entry, looked up): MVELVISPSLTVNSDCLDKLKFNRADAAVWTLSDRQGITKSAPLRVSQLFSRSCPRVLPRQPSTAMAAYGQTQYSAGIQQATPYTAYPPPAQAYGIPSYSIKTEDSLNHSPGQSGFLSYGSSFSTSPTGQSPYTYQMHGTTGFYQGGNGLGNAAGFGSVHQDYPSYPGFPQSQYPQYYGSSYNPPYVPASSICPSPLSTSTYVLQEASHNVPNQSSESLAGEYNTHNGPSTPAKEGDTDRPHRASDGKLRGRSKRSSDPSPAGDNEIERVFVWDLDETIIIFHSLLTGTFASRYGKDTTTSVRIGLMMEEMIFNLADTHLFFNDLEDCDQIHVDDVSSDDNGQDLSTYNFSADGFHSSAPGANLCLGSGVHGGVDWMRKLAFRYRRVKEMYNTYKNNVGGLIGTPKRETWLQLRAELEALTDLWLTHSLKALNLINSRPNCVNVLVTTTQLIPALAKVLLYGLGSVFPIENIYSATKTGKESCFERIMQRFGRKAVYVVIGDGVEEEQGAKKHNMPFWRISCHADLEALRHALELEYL
Target sequence (Q15475 whole entry, looked up): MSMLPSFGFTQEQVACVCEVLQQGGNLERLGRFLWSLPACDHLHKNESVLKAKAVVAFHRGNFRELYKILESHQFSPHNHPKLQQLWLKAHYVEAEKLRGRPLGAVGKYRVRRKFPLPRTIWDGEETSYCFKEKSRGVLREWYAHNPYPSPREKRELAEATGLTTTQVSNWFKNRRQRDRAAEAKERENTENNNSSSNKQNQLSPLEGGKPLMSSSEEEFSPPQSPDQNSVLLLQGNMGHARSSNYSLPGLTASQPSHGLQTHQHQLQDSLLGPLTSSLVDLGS
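AlphaScreen with GST-Six1 and His-Eya2 (5X mix: 250 nM and 500 nM), glutathione donor and nickel acceptor beads; buffer 50 mM Tris pH 8.0, 300 mM NaCl, 1 mM TCEP; 1 h at 37 C in the dark.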
TDP1 cell CPT – qHTS for Inhibitors of human tyrosyl-DNA phosphodiesterase 1 (TDP1): qHTS in cells in presence of CPT; chicken DT40 Tdp1-/-;hTDP1 cells + 20 nM CPT, ATP luminescence, 48 h; Potency, µM (series often up to 46.2 µM), usual class: inhibitors; actives 12% (n = 420,000); also: nearly all actives have a fitted effect of over 55% in size
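Chicken DT40 Tdp1-/- cells stably complemented with human TDP1 were seeded at 400 cells/well in medium containing 20 nM camptothecin, exposed to pin-transferred compounds, and grown at 37 °C for at least 48 hr. Viability was read as ATP luminescence.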
A number is an active result; n = inactive; u = inconclusive; x = not tested or not shown; [ ] = another dose, or the depositor's remark. Rows were chosen to be rich in hits. Some 18% of all compounds tested hit in one or more screens of this group. Unless noted, calls follow the shape of the dose curve; as a rule, active = well fitted curve in the direction sought with a large enough effect; inconclusive = small, poorly fitted or top-dose-only effect, or another doubt; inactive = no such curve, though single readings can be large; an effect the other way counts as inactive or inconclusive.

SMILES	IL-1B inflam inh	CtBP-E1A inh	DT40 TDP1 no CPT	TDP1 inh	Six1-Eya2 inh	TDP1 cell CPT
Cc1ccc(Cl)cc1Nc1sc(C(=O)c2ccc(F)cc2)c(N)c1S(C)(=O)=O	x	x	u	n	x	16.4µM
O=C(c1cc(COc2ccc(F)cc2Cl)on1)N1CCC(c2ccncc2)CC1	u	n	6.5µM	n	n	6.5µM
CCOC1=C2CN(S(=O)(=O)c3ccc(C)cc3)[C@H](c3cccc(Cl)c3)C[C@H]2[C@H]2C(=O)N(c3ccccc3)C(=O)[C@H]2C1	n	n	n	x	n	n
O=C(c1ccc(-n2ccnc2)cc1)N1CCCC(CO)(Cc2cccc(Cl)c2)C1 (stereo unspecified)	n	x	u	n	n	4.6µM
CC(=O)C1C(=O)C=C(c2ccco2)CC1c1ccccc1 (stereo unspecified)	n	n	18µM	n	n	u
O=C(NCc1cccnc1)c1ccc([N+](=O)[O-])o1	-66.9	x	u	n	n	u
COC(=O)c1c(C)[nH]c(C(=O)N2CCN(c3ccc(OC)cc3)CC2)c1C	x	x	x	n	x	x
O=C(CNC(=O)c1ccccc1F)NCCCN1CCCC1=O	n	n	n	x	n	n
CC1(C)NC(=O)N(CCOCCOc2ccc3ccccc3c2Br)C1=O	n	n	u	n	n	u
COc1ccccc1C(=O)Nc1ccccc1OCc1cc(=O)n2c(C)csc2n1	x	x	16µM	n	x	u
COc1ccccc1NC(=O)c1c(NC(=O)Cc2ccccc2)sc2c1CCC(C(C)(C)C)C2 (stereo unspecified)	x	x	n	x	x	n
CS(=O)(=O)N(CC(=O)Nc1ccccc1)c1cccc(Cl)c1Cl	n	n	n	n	n	n
CCOCCn1c(SCCc2ccccc2)nc2c1c(=O)[nH]c(=O)n2C	n	n	n	n	n	n
CCN(CC)C1CC(=O)N(c2cccc(Cl)c2)C1=O (stereo unspecified)	n	n	23µM	x	n	u
Cc1ccccc1-c1cc(C(=O)NCc2cccc(Br)c2)n(CC2CC(c3cccnc3)=NO2)n1 (stereo unspecified)	n	n	18.4µM	n	n	u
CCOc1ccc(CCN2C(=S)N([C@@H](Cc3ccc(O)cc3)CN3CCC[C@@H]3CN3C(=S)NC[C@@H]3Cc3ccccc3)C[C@@H]2Cc2ccc(O)cc2)cc1	u	n	4.11µM	x	n	3.66µM
CCN(c1ccccc1)S(=O)(=O)c1ccc(OCC(F)(F)F)c(NC(=O)c2ccc(=O)[nH]c2)c1	n	n	n	x	n	n
COC(=O)C1=CN(c2ccc(OC)cc2)C=C(C(=O)OC)C1c1cccc(F)c1	n	x	n	x	n	n
COc1ccc(-c2cc(C3CCN(CC(O)C(F)(F)F)CC3)[nH]n2)cc1 (stereo unspecified)	n	x	u	x	n	u
O=C(NCCc1ccccc1)c1cc(Sc2cccc(Cl)c2)nc2ccccc12	x	x	16µM	n	x	u
O=C(COc1ccc(Br)cc1Cl)NC1CCN(Cc2ccccc2)CC1	-81	n	u	n	n	u
Cc1ccc(S(=O)(=O)NC2CC(=O)N(c3ccc4c(c3)OCCO4)C2)cc1 (stereo unspecified)	n	n	u	n	n	u
O=C(O)c1ccc(CNCc2cccc(OCc3ccc(F)cc3)c2)cc1	n	n	n	x	n	u
Cc1ccccc1SCC(=O)N/N=C/c1ccc(F)cc1	n	n	n	x	n	u
COc1ccc(OC)c(CNC(=O)CN(c2ccc(C)cc2)S(=O)(=O)N(C)C)c1	x	x	n	n	x	n
SMILES	IL-1B inflam inh	CtBP-E1A inh	DT40 TDP1 no CPT	TDP1 inh	Six1-Eya2 inh	TDP1 cell CPT
c1ccc(Oc2nc(N3CCOCC3)nc(N3CCOCC3)n2)cc1	n	n	n	n	n	u
CCOc1c(Cl)cc(C(=O)NCCN2CCCCC2)cc1Cl	n	n	n	n	n	n
Cc1cc(NC(=O)c2cc([N+](=O)[O-])ccc2Cl)no1	u	n	16µM	x	n	u
CCn1ccnc1CNCc1cn(-c2cc(C)ccc2C)nc1-c1ccccc1	n	x	u	n	-82	u
O=C(NCc1ccco1)c1csc(Nc2ccccc2Cl)n1	n	u	n	n	n	u
Cc1ccccc1C(=O)NC1CCN(Cc2ccccc2)CC1	n	n	n	n	n	n
Cc1ccc(N(C)S(=O)(=O)c2cc3c(cc2C)NC(=O)CO3)cc1	n	n	u	x	n	u
CCCCn1nnnc1C(c1ccccc1)N1CCN(c2c(Cl)cncc2Cl)CC1 (stereo unspecified)	n	n	16µM	x	n	u
O=C(C#Cc1ccccc1)Nc1ccccc1F	-93.3	n	18.4µM	x	n	20.6µM
CCn1cnc2c1c(=O)n(CC(=O)NCC(C)C)c(=O)n2Cc1ccccc1	n	n	n	x	n	n
Cc1ccc(NC(=O)CN2c3cccc4cccc(c34)S2(=O)=O)cc1	n	n	u	n	n	23µM
Cc1nc(C)c(-c2nnc(-c3ccc(C(C)(C)C)cc3)o2)cc1C(=O)NN	n	n	23µM	n	n	u
Cc1cccc(N(Cc2ccccc2)C(=O)c2ccc(F)c(S(=O)(=O)N3CCOCC3)c2)c1	n	n	u	n	n	u
O=S(=O)(Cc1nnnn1-c1ccccc1)c1ccc(F)cc1	n	n	n	n	n	n
COC(=O)c1ccc(N2C(=O)CC(SCC(=O)Nc3ccc(OC)cc3)C2=O)cc1 (stereo unspecified)	n	n	5.17µM	x	n	14.6µM
C=CC(=O)N1CCCC(Nc2nc(Nc3ccc(N(C)C(=O)CC)cc3C)nc3nc[nH]c23)C1 (stereo unspecified)	n	u	n	n	-66.6	n
CCOC(=O)c1ccc(NS(=O)(=O)c2ccc3c(c2)CCN3C(=O)CC)cc1	x	x	u	n	x	13µM
CC1CC(C)CN(CC(=O)N2CCCc3c2c(=O)oc2ccc(OCc4ccccc4)cc32)C1 (stereo unspecified)	n	n	12µM	n	n	21µM
O=C(C1COc2ccccc2O1)N(Cc1cccnc1)c1nc2c(F)cccc2s1 (stereo unspecified)	x	x	n	n	x	n
COc1ccc2nc(N3C(=O)CC(C(C)c4ccccc4)C3=O)sc2c1 (stereo unspecified)	n	n	n	n	n	n
CC(C)(C)c1ccc(-c2noc(CCC(=O)N3CCOCC3)n2)cc1	n	n	18.4µM	n	n	u
CC(=O)N1CCN(S(=O)(=O)c2cccc(C(=O)Nc3ccc(F)c(F)c3)c2)CC1	n	n	u	x	n	u
CC(=O)c1ccc(NC(=O)c2nc(-c3ccccc3)n(-c3ccccc3Cl)n2)cc1	x	x	18.4µM	n	x	25.9µM
Cc1nc2c(-c3ccccc3)c(C)nn2c(N)c1-c1ccccc1	n	n	29.1µM	n	n	20.6µM
CC(O)(c1ccc(F)c(F)c1)c1nc(-c2csc3ccccc23)cs1 (stereo unspecified)	n	n	u	x	n	u
CC(C)(C)n1nnnc1C(c1ccccc1OC(F)(F)F)N1CCN(C/C=C/c2ccccc2)CC1 (stereo unspecified)	n	n	15µM	x	n	21µM
COCCn1c(SCC(=O)Nc2ccc(OC)c(S(N)(=O)=O)c2)nc2ccccc21	n	n	u	n	n	16.4µM
COc1ccc(Cl)cc1N1C(=O)[C@@H]2C(c3cccc(OC)c3OC)=NO[C@@H]2C1=O	n	n	n	n	n	n
CCCCn1c(N)c(N(CCOC)C(=O)c2ccc(-c3cccc(C(F)(F)F)c3)o2)c(=O)[nH]c1=O	n	n	n	n	n	n
COc1ccc(S(=O)(=O)N2CCC3(CC2)OCCN3S(=O)(=O)c2cccs2)cc1	n	n	u	n[0.505 µM]	n	n
